Laboratory results taken from PubChem BioAssay.
Several values for one entry are separate records, joined by “and”; a condition that tells them apart may be missing. Equal entries are not always repeated. Results filed as inconclusive are left out. Some structures have more than one record in an assay (separate samples or runs), and their calls can disagree. Activity calls are given as the source filed them.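 The calls were made as follows, unless noted: active = normalized viability below 100% at a tested concentration; inactive = the rest.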

Legend:
[1] = liver-stage malaria parasite growth inhibition, primary screen, cell-based, HepG2, luciferase luminescence, HepG2 viability (AID 624349; in the data active = parasite load remaining mostly below about 12%, no sharp cut-off; inactive = mostly above about 10%;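 also: 100% = mean of DMSO negative control wells on the same plate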); conditions: P. berghei liver stage in HepG2, luciferase luminescence, concentration not given here; parasite load remaining: stronger effect = lower value; viability: measured here: HepG2 viability without parasites
[2] = system: Aerobactin synthetase IucA (Klebsiella pneumoniae); assay: IucA aerobactin synthetase inhibitors, biochemical, Tocris library, absorbance (AID 1345561; call rule not given here;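 also: 100% = enzyme without compound and 0% = no enzyme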); conditions: purified IucA enzyme assay, absorbance (OD) read-out; stronger effect = lower value;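 tested at 8 µM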
[3] = growth inhibition of DIPG glioma cells, dose response, cell-based, SU-DIPG-XVII, MIPE5.0, CellTiter-Glo, qHTS (AID 1347060; cut-off not given, nearly all actives have AC50 up to about 26 µM); conditions: SU-DIPG-XVII viability, CellTiter-Glo ATP luminescence
[4] = growth inhibition of DIPG glioma cells, dose response, cell-based, JHH-DIPG-1, MIPE4.0, CellTiter-Glo, qHTS (AID 1347062; cut-off not given, nearly all actives have AC50 up to about 27 µM;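 as to AC50: cells exposed to compound for two days before readout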); conditions: JHH-DIPG-1 viability, CellTiter-Glo ATP luminescence
[5] = growth inhibition of DIPG glioma cells, dose response, cell-based, SU-DIPG-IV, MIPE4.0, CellTiter-Glo, qHTS (AID 1347063; cut-off not given, nearly all actives have AC50 up to about 30 µM;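 also: compound exposure lasted 48 hours before the viability readout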); conditions: SU-DIPG-IV viability, CellTiter-Glo ATP luminescence
[6] = growth inhibition of DIPG glioma cells, dose response, cell-based, SU-DIPG-XIII, MIPE5.0, CellTiter-Glo, qHTS (AID 1347064; cut-off not given, nearly all actives have AC50 up to about 23 µM); conditions: SU-DIPG-XIII viability, CellTiter-Glo ATP luminescence
[7] = SU-DIPG-VI glioma cell viability, MIPE4.0 library, CellTiter-Glo luminescence, qHTS (AID 1347066; cut-off not given, nearly all actives have AC50 up to about 30 µM;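 also: cells exposed to compound for 48 hours before readout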); conditions: CellTiter-Glo ATP luminescence
[8] = modifiers of HSF1 nuclear foci, imaging, Selleck Cancer Library (AID 1347162; in the data active = plate-normalised HSF1 focus index below about 0.46); conditions: human cells, at 10 µM; SSMD: measured here: HSF1 foci SSMD mean; cell count: measured here: cell number; plate-normalised HSF1 focus index: stronger effect = lower value
[9] = survival rescue of mitochondrial mutant cells in low glucose, primary screen, MELAS cybrids, Rieske KO mouse fibroblasts, CellTiter-Glo (AID 1508586;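 active = mean z-score across replicates of 1.96 or higher in either the MELAS or the Rieske mutant cell line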;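 also: z relative to plate mean and SD of compound and empty wells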)
[10] = ovarian cancer cell viability with rucaparib, profiling panel, oncology-focused library, rucaparib conditional (AID 1508598); conditions: patient-derived ovarian cancer cells, CellTiter-Glo viability, 144 h, stronger effect = lower value
[11] = viability rescue of complex I mutant cybrids, primary screen, cell-based, galactose medium, ATP luminescence (AID 1645843;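 active = z-score of at least 1.8 in each of two replicates, scored against plate mean and spread of sample wells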;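 also: positive z means more ATP and so rescue of galactose-driven cybrid death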); conditions: complex I mutant cybrid cells, 72 h, stronger effect = higher value
[12] = viability loss in pontine glioma line – cell-based, SU-DIPG-XXV, MIPE5.0, CellTiter-Glo, qHTS, dose response (AID 1347065; cut-off not given, nearly all actives have AC50 up to about 26 µM;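 also: cells exposed to compound for 48 hours before ATP readout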); conditions: CellTiter-Glo ATP luminescence
[13] = SU-DIPG-XXV glioma cell viability, MIPE5.0 library, qHTS (AID 1347068; cut-off not given, nearly all actives have IC50 up to about 30 µM)
[14] = sensitizers of A549 cells to miR-34 induction, primary screen, imaging, A549 dox-inducible miR-34, nuclei and caspase counts (AID 1347080;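 active = compounds whose cell count with miR-34 switched on is under 0.7 times the count with it off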); conditions: A549 miR-34 inducible, Hoechst nuclei count, 48 h
[15] = growth inhibition of DIPG glioma cells, dose response, cell-based, SU-DIPG-XIII, MIPE4.0, CellTiter-Glo, qHTS (AID 1347061; cut-off not given, nearly all actives have AC50 up to about 37 µM;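 also: cells exposed to compound for 48 hours before readout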); conditions: SU-DIPG-XIII viability, CellTiter-Glo ATP luminescence
[16] = JHH-DIPG-1 glioma cell viability, MIPE5.0 library, CellTiter-Glo luminescence, qHTS (AID 1347067; cut-off not given, nearly all actives have AC50 up to about 26 µM;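 also: cells exposed to compound for 48 hours before readout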); conditions: JHH-DIPG-1 glioma viability, CellTiter-Glo ATP luminescence
[17] = MELAS cybrid survival, CellTiter-Glo 48 h, stronger effect = higher value
[18] = Rieske KO mouse fibroblast survival, CellTiter-Glo 72 h
[19] = at 0.000305 µM, OCI-C5x cells, with rucaparib 10 µM, 100% = cells with rucaparib alone
[20] = at 0.000305 µM, OCI-C5x cells, without rucaparib
[21] = at 0.000305 µM, OCI-P5x cells, with rucaparib 20 µM, 100% = cells with rucaparib alone
[22] = at 0.000305 µM, OCI-P5x cells, without rucaparib
[23] = at 0.00122 µM, OCI-C5x cells, with rucaparib 10 µM, 100% = cells with rucaparib alone
[24] = at 0.00122 µM, OCI-C5x cells, without rucaparib
[25] = at 0.00122 µM, OCI-P5x cells, with rucaparib 20 µM, 100% = cells with rucaparib alone
[26] = at 0.00122 µM, OCI-P5x cells, without rucaparib
[27] = at 0.00488 µM, OCI-C5x cells, with rucaparib 10 µM, 100% = cells with rucaparib alone
[28] = at 0.00488 µM, OCI-C5x cells, without rucaparib
[29] = at 0.00488 µM, OCI-P5x cells, with rucaparib 20 µM, 100% = cells with rucaparib alone
[30] = at 0.00488 µM, OCI-P5x cells, without rucaparib
[31] = at 0.0195 µM, OCI-C5x cells, with rucaparib 10 µM, 100% = cells with rucaparib alone
[32] = at 0.0195 µM, OCI-C5x cells, without rucaparib
[33] = at 0.0195 µM, OCI-P5x cells, with rucaparib 20 µM, 100% = cells with rucaparib alone
[34] = at 0.0195 µM, OCI-P5x cells, without rucaparib
[35] = at 0.0781 µM, OCI-C5x cells, with rucaparib 10 µM, 100% = cells with rucaparib alone
[36] = at 0.0781 µM, OCI-C5x cells, without rucaparib
[37] = at 0.0781 µM, OCI-P5x cells, with rucaparib 20 µM, 100% = cells with rucaparib alone
[38] = at 0.0781 µM, OCI-P5x cells, without rucaparib
[39] = at 0.313 µM, OCI-C5x cells, with rucaparib 10 µM, 100% = cells with rucaparib alone
[40] = at 0.313 µM, OCI-C5x cells, without rucaparib
[41] = at 0.313 µM, OCI-P5x cells, with rucaparib 20 µM, 100% = cells with rucaparib alone
[42] = at 0.313 µM, OCI-P5x cells, without rucaparib
[43] = at 1.25 µM, OCI-C5x cells, with rucaparib 10 µM, 100% = cells with rucaparib alone
[44] = at 1.25 µM, OCI-C5x cells, without rucaparib
[45] = at 1.25 µM, OCI-P5x cells, with rucaparib 20 µM, 100% = cells with rucaparib alone
[46] = at 1.25 µM, OCI-P5x cells, without rucaparib
[47] = at 5 µM, OCI-C5x cells, with rucaparib 10 µM, 100% = cells with rucaparib alone
[48] = at 5 µM, OCI-C5x cells, without rucaparib
[49] = at 5 µM, OCI-P5x cells, with rucaparib 20 µM, 100% = cells with rucaparib alone
[50] = at 5 µM, OCI-P5x cells, without rucaparib
[51] = stronger effect = lower value, cell number ratio, induced over uninduced
[52] = measured here: relative caspase fold change +Dox/-Dox
[53] = measured here: total cells with miR-34 induction, stronger effect = lower value
[54] = measured here: total cells without miR-34 induction

CS(=O)c1ccc(-c2nc(-c3ccc(F)cc3)c(-c3ccncc3)[nH]2)cc1 (stereo unspecified)
2.53: SSMD [8]
0.991: z-score [9, 18]
active: AC50 [4] 15.2 µM | AC50 [5] 48.1 µM
76.8%: viability [1]
inactive: parasite load remaining [1] 28.5% | remaining activity [2] 113% and 119% | outcome [3] | outcome [6] | outcome [7] | plate-normalised HSF1 focus index [8] 1.16 | z-score [9, 17] -0.617 | viability [10, 19] 128% | viability [10, 20] 139% | viability [10, 21] 109% | viability [10, 22] 111% | viability [10, 23] 123% | viability [10, 24] 135% | viability [10, 25] 103% | viability [10, 26] 107% | viability [10, 27] 134% | viability [10, 28] 139% | viability [10, 29] 108% | viability [10, 30] 111% | viability [10, 31] 128% | viability [10, 32] 145% | viability [10, 33] 108% | viability [10, 34] 108% | viability [10, 35] 127% | viability [10, 36] 164% | viability [10, 37] 108% | viability [10, 38] 112% | viability [10, 39] 129% | viability [10, 40] 159% | viability [10, 41] 119% | viability [10, 42] 111% | viability [10, 43] 116% | viability [10, 44] 166% | viability [10, 45] 130% | viability [10, 46] 108% | viability [10, 47] 132% | viability [10, 48] 161% | viability [10, 49] 119% | viability [10, 50] 113%
1.98 (inactive) and 3.42 (active): z-score [11]
7460: cell count [8]

COC1CCC(C(=O)c2ccc3nc4c(cc3c2)CCCO4)CC1 (stereo unspecified)
inactive: remaining activity [2] 99.8% | outcome [3] | outcome [6] | outcome [12] | outcome [13] | fold change [14, 51] 0.932 | z-score [11] 0.32
8760: cell count [14, 54]
active: AC50 [4] 20.9 µM | AC50 [5] 9.35 µM
8170: cell count [14, 53]
1.27: fold change [14, 52]

O=C1NC(=O)C(c2ccccc2[N+](=O)[O-])=C1Nc1ccc(O)c(Cl)c1
0.723: z-score [9, 18]
inactive: remaining activity [2] 112% | outcome [3] | outcome [15] | outcome [4] | outcome [5] | outcome [6] | outcome [16] | outcome [13] | fold change [14, 51] 1 and 1.09 and 0.982 | z-score [9, 17] -0.406 | z-score [11] 1.65 and 0.35

N#Cc1c(O)c2c(-c3ccc(-c4ccccc4O)cc3)csc2[nH]c1=O
7410: cell count [8]
active: viability [10, 49] 92.2% | viability [10, 50] 90.6%
0.924 and 1.54: fold change [14, 52]
3.35: SSMD [8]
10000 and 9660: cell count [14, 53]
1.29: z-score [9, 18]
10900 and 9540: cell count [14, 54]
inactive: remaining activity [2] 103% | outcome [3] | outcome [15] | outcome [4] | outcome [5] | outcome [12] | outcome [7] | outcome [16] | outcome [13] | fold change [14, 51] 0.919 and 1.01 | plate-normalised HSF1 focus index [8] 1.12 | z-score [9, 17] -0.277 | viability [10, 19] 106% | viability [10, 20] 121% | viability [10, 21] 114% | viability [10, 22] 119% | viability [10, 23] 115% | viability [10, 24] 131% | viability [10, 25] 119% | viability [10, 26] 107% | viability [10, 27] 111% | viability [10, 28] 126% | viability [10, 29] 116% | viability [10, 30] 113% | viability [10, 31] 112% | viability [10, 32] 122% | viability [10, 33] 116% | viability [10, 34] 114% | viability [10, 35] 113% | viability [10, 36] 127% | viability [10, 37] 119% | viability [10, 38] 115% | viability [10, 39] 115% | viability [10, 40] 134% | viability [10, 41] 117% | viability [10, 42] 118% | viability [10, 43] 112% | viability [10, 44] 140% | viability [10, 45] 107% | viability [10, 46] 107% | viability [10, 47] 118% | viability [10, 48] 135% | z-score [11] 1.98
